For part of these data: Results with a measured potency or affinity are listed apart.

One test is described as follows: blockers of polyQ-driven CASP3 activation – cell-based (AID 1583). Particulars: polyglutamine-induced caspase-3 activation, cell assay; stronger effect = higher value;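 tested at 10 µM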.
Consider `OC(c1cc(C(F)(F)F)nc2c(C(F)(F)F)cccc12)C1CCCCN1` (stereo not given), for which the inhibition – broadly, the drop in the measured response relative to a control, in per cent – stood at 50.1%.

For `C=CC[C@@H]1/C=C(\C)C[C@H](C)C[C@H](OC)[C@H]2O[C@@](O)(C(=O)C(=O)N3CCCC[C@H]3C(=O)O[C@H](/C(C)=C/[C@@H]3CC[C@@H](O)[C@H](OC)C3)[C@H](C)[C@@H](O)CC1=O)[C@H](C)C[C@@H]2OC`, the inhibition was -0.04%.

On to `COc1ccc(C2Sc3ccccc3N(CCN(C)C)C(=O)C2OC(C)=O)cc1` (stereo not given), for which the inhibition turned out to be 5.24%.

The next test is described as follows: yeast 75Q aggregation reduction – 75Q-TubU reporter (AID 1593). The note with it: Yeast 75Q polyglutamine aggregation reporter.
In turn, `OC(c1cc(C(F)(F)F)nc2c(C(F)(F)F)cccc12)C1CCCCN1` (stereo not given) came in with a score of 1.42.

`C=CC[C@@H]1/C=C(\C)C[C@H](C)C[C@H](OC)[C@H]2O[C@@](O)(C(=O)C(=O)N3CCCC[C@H]3C(=O)O[C@H](/C(C)=C/[C@@H]3CC[C@@H](O)[C@H](OC)C3)[C@H](C)[C@@H](O)CC1=O)[C@H](C)C[C@@H]2OC` had a score of -0.08.

In turn, `COc1ccc(C2Sc3ccccc3N(CCN(C)C)C(=O)C2OC(C)=O)cc1` (stereo not given) came in with a score of 1.09.

A further test in a line: restoration of touch response, mutant HTT neurons – whole organism, C. elegans mechanosensory neurons, N-terminal huntingtin (AID 1599). The note with it: C. elegans polyQ-huntingtin mechanosensory neurons, stronger effect = higher value.
In turn, `OC(c1cc(C(F)(F)F)nc2c(C(F)(F)F)cccc12)C1CCCCN1` (stereo not given) yielded a rescue above control of 0.

The compound `C=CC[C@@H]1/C=C(\C)C[C@H](C)C[C@H](OC)[C@H]2O[C@@](O)(C(=O)C(=O)N3CCCC[C@H]3C(=O)O[C@H](/C(C)=C/[C@@H]3CC[C@@H](O)[C@H](OC)C3)[C@H](C)[C@@H](O)CC1=O)[C@H](C)C[C@@H]2OC` yielded a rescue above control of 0.

Compound `COc1ccc(C2Sc3ccccc3N(CCN(C)C)C(=O)C2OC(C)=O)cc1` (stereo not given) displayed a rescue above control of -7.88.

A further test in a line: blockers of cytochrome c efflux from mitochondria – biochemical, purified mitochondria (AID 1603).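 Note: mouse liver mitochondria challenged with calcium chloride; signal normalized to the plate average as 100%.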 Particulars: stronger effect = lower value.
Regarding `OC(c1cc(C(F)(F)F)nc2c(C(F)(F)F)cccc12)C1CCCCN1` (stereo not given), the cytochrome c release ratio stood at 2.44.

With `C=CC[C@@H]1/C=C(\C)C[C@H](C)C[C@H](OC)[C@H]2O[C@@](O)(C(=O)C(=O)N3CCCC[C@H]3C(=O)O[C@H](/C(C)=C/[C@@H]3CC[C@@H](O)[C@H](OC)C3)[C@H](C)[C@@H](O)CC1=O)[C@H](C)C[C@@H]2OC`, the cytochrome c release ratio stood at 2.76.

With `COc1ccc(C2Sc3ccccc3N(CCN(C)C)C(=O)C2OC(C)=O)cc1` (stereo not given), the cytochrome c release ratio amounted to 1.1.

A further test in a line: polyglutamine aggregate formation blockers (AID 1604). Particulars: polyglutamine-induced protein aggregation inhibition assay; stronger effect = higher value; tested at 2.5 µM.
For `OC(c1cc(C(F)(F)F)nc2c(C(F)(F)F)cccc12)C1CCCCN1` (stereo not given), the inhibition of aggregation was -19.6%.

Take `C=CC[C@@H]1/C=C(\C)C[C@H](C)C[C@H](OC)[C@H]2O[C@@](O)(C(=O)C(=O)N3CCCC[C@H]3C(=O)O[C@H](/C(C)=C/[C@@H]3CC[C@@H](O)[C@H](OC)C3)[C@H](C)[C@@H](O)CC1=O)[C@H](C)C[C@@H]2OC`: the inhibition of aggregation turned out to be 0%.

As for `COc1ccc(C2Sc3ccccc3N(CCN(C)C)C(=O)C2OC(C)=O)cc1` (stereo not given), the inhibition of aggregation worked out at 45.9%.

The record behind these values is PubChem BioAssay.
